Measured values from PubChem BioAssay (NCI).
About 83,000 compounds went through this panel and 20% of them were active in at least one assay; those are over-represented in the sample as a whole.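 How to read the values: 0–100, growth inhibition (40 = 60% inhibited); 0, no net growth; -100 to 0, cell death (-40 = 40% of starting cells died; -100 = all dead).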 Values without a mark were called inactive. Calls of active or inactive are those of the source. How the source made its calls: active means growth percent below 10; inactive means the rest.

System: NCI/ADR-RES ovarian
Assay: NCI-60 one-dose screen, 48 h (100 = growth as untreated, 0 = no growth, -100 = all killed)
Details: 10 µM unless noted

Compared with Clc1ccc(-c2nnc(-c3ccco3)o2)cc1, O=C1Nc2ccccc2SC1c1ccccc1Cl (stereo not drawn) is lower in growth: 104% for the first, 101% for the second.

First: O=C1CSC(c2ccc(O)cc2)N1c1nnc(Cn2cnnc2)o1 (stereo not drawn)
Second: CC(=O)Nc1cccc(C2=CC(c3ccc(C)cc3)n3ncnc3N2)c1 (stereo not drawn)
The growth of the first is lower: 92.2% for the first, 97.6% for the second.

First: NC(N)=N/N=C/c1ccc(Br)cc1
Second: N#Cc1c(N)nc2c(nnn2-c2cccc(Br)c2)c1N
The growth of the first is lower: 28.2% for the first, 103% for the second.

Compared with CCOC(=O)c1sc2ccc(NCc3nc[nH]c3C)cc2c1NC(=O)c1cc(OC)c(OC)c(OC)c1, CCC(=O)OC1=C(C)SC2=NC(c3ccc(Cl)c(Cl)c3)=CC(c3cc(OC)c(OC)c(OC)c3)N21 (stereo not drawn) is higher in growth: 91.7% for the first, 105% for the second.

First: CCN(CC)CCCNC(=O)c1ccc(N)cc1O
Second: CSc1ccc(Cl)c(C(=O)Nc2sccc2C(N)=O)c1
The growth of the first is lower: 96.1% for the first, 99% for the second.

Going from Cc1cn(C2CCCCC2)c(=O)[nH]c1=O to COc1ccc(/C(C)=C(\c2ccc(Cl)cc2)c2ccc(OCCN3CCCCCC3)cc2)cc1F, the growth falls from 109% to 65.7%.

First: CCCCOC(=O)c1ccc(NC(=O)C(C)N2CCOCC2)cc1 (stereo not drawn)
Second: COc1ccc(NC(=O)C(=O)c2c[nH]c3ccc(F)cc23)cc1
The growth of the first is higher: 101% for the first, 96.2% for the second.

Compared with O=C(O)CC1Sc2ccccc2NC1=O (stereo not drawn), O=C(CC1Sc2ccccc2NC1=O)NNc1ccc(F)cc1 (stereo not drawn) is lower in growth: 88.2% for the first, 44.1% for the second.

First: CC(c1ccc(-n2cccn2)cc1)c1cnc(N2CCc3ccc(C(N)=O)cc3C2)s1 (stereo not drawn)
Second: Cc1ccccc1NC(=O)CN(C)C
The growth of the first is lower: 32.1% for the first, 101% for the second.

In the case of CNC=O, the growth is reported as 59.5%.

For Cc1cccc(-c2cc(O)c(C(=O)N3CCOCC3)s2)c1, the growth was 6.7% (active).
CC/C=C/[C@@H]1C=C[C@@H]2CCC[C@H]2[C@@H]1CC[C@H](O)[C@H](C)N was tested, and the growth was -33.4% (active).
O=C1CSC(c2ccccc2Cl)N1c1nnc(Cn2cnnc2)o1 (stereo not drawn) was tested, and the growth was 8.38% (active).
C=C(C=O)[C@@H]1CC=C(C=O)CC1 was tested, and the growth was 3.97% (active).
